# Measurements published in PubChem BioAssay AID1446 (The Scripps Research Institute Molecular Screening Center, 2008).
# About 2,400 (1.1%) of roughly 220,000 compounds were called active. Only a selection was taken, and actives are over-represented in it overall. Unmarked numbers belong to inactive results.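 How the source made its calls: active means inhibition above the campaign mean plus 3 SD over all tested compounds (cut at about 24% in these data); inactive means the rest.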
# Experiment: viability loss in Ba/F3 EpoR-JAK2V617F cells – cell-based, luminescence, JAK2V617F inhibitor project, primary screen (AID 1446);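 further: cytokine-independent growth of Ba/F3 cells driven by EpoR plus mutant JAK2; 0% = DMSO-treated cells and 100% = JAK inhibitor I control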
# Conditions: ATP luminescence, at 5.6 µM, active compounds read high
row,Compound,inhibition
1,C=CCc1cccc2cc(C(=O)Nc3ccc(NC(C)=O)cc3)c(=O)oc12,-0.67%
2,CN(Cc1ccccc1)C(=O)CCc1ccccc1,-4.97%
3,Cc1ccc(-c2cc(=O)c3ccc(Cl)cc3[nH]2)cc1,-3.39%
4,Cc1ccc(N2C(=O)CN=C2Nc2nc(C)cc(C)n2)cc1,-0.62%
5,CCOC(=O)c1ccc(N=C2SC(C(=O)NC)CC(=O)N2CCc2ccccc2)cc1 (stereo unspecified),1.63%
6,O=C(C[n+]1cc(-c2ccc(Cl)c(Cl)c2)n2c1CCC2)c1cccs1,4.8%
7,COc1ccc2nc(/N=C(\N)NC(=O)Nc3ccccc3)nc(C)c2c1,30.8% (active)
8,O=C(CN1CCN(S(=O)(=O)c2ccc(Br)cc2)CC1)Nc1ccccc1C(=O)c1ccccc1,-3.02%
9,CC(C)(C)c1ccc(C(=O)NCCn2c(N)c(C#N)c3nc4ccccc4nc32)cc1,1.57%
10,CCOC(=O)c1[nH]c2c(c1C)C(=O)CC(c1ccc(N(C)C)cc1)C2 (stereo unspecified),0.77%
11,CCOC(=O)c1ccc(NC(=O)Cn2nnc(-c3ccc(C)cc3)n2)cc1,-1.34%
12,O=C(c1ccc(OC2CCN(Cc3ccccn3)CC2)cc1)N1CCCCCC1,-0.65%
13,COc1ccc(OC)c(Nc2nc(-c3ccc(O)c(O)c3)cs2)c1,35.7% (active)
14,O=C(COC(=O)c1ccc(O)cc1)Nc1nccs1,0.51%
15,Nc1ncc(-c2cc3ccccc3oc2=O)s1,6.85%
16,COc1ccc(F)cc1S(=O)(=O)Nc1ccc2c(c1)OCO2,0.08%
17,Cc1ccc(CN(C)CC(=O)Nc2cccc([N+](=O)[O-])c2)o1,-2.99%
18,CC(C)NC(=S)N1CCN(C(c2ccccc2)c2ccccc2)CC1,1.76%
19,O=C(Cn1nc(CNc2ccc(Cl)cc2)[n+]2c1CCCCC2)c1ccc(Cl)cc1,1.65%
20,O=C(Oc1ccccc1Cl)c1ccc(N2CCOCC2)c([N+](=O)[O-])c1,0.46%
21,CCCCCCNC(=O)CSc1nccn1Cc1ccccc1,-2.6%
22,Nc1ccc2nn(-c3ccc(Cl)cc3)nc2c1,-0.91%
23,CCn1c2ccccc2c2cc(NC(=O)CNC)ccc21,-0.79%
24,Cn1c(SCC(=O)Nc2ccc(Cl)cc2)nc(O)cc1=O,-1.33%

row,Compound,inhibition
1,Cc1cc2oc(C(=O)Nc3c(C)n(C)n(-c4ccccc4)c3=O)c(C)c2cc1Cl,-1.25%
2,COc1ccc(CN(C)Cc2nc3cc(OC)c(OC)cc3c(=O)[nH]2)c(OC)c1,1.74%
3,CCOC(=O)C(Sc1ncc(C#N)c(N)n1)C(C)C (stereo unspecified),-2.24%
4,Cc1ncc([N+](=O)[O-])n1CCOC(=O)c1ccc(Br)cc1,-1.79%
5,CC(C)c1nc2ccc(C(=O)O)cc2[nH]1,-2.92%
6,Nc1cccc(CCc2nc3ccccc3[nH]2)c1,-1.26%
7,CCN(CC)c1ccc(/C=N/Nc2nc(C)cc(C)n2)c(O)c1,2.26%
8,Cc1cc(C)nc(SCC(=O)N(C)C)n1,-5.1%
9,CC(=O)c1ccc(Oc2cc(C)nc(-n3nc(C)cc3C)n2)cc1,64.7% (active)
10,N#C/C=C\Oc1ccc(Cl)cc1N,28% (active)
11,CC(C)(C)NC(=O)COC(=O)c1cc(Br)ccc1Cl,-5.58%
12,CCOC(=O)CSC1=C(C#N)C(c2sccc2C)CC(=O)N1 (stereo unspecified),83.5% (active)
13,CC(=O)Nc1cccc(OCC(=O)/C=C2\N(C)c3ccccc3C2(C)C)c1,37.5% (active)
14,Nn1c(SCc2ccccc2)nnc1C1CCCCC1,-0.47%
15,CCOC(=O)N1CCN(C(=O)C2CCN(c3ncnc4c3sc3cccc(F)c34)CC2)CC1,43.9% (active)
16,CC(C)c1ccc(Nc2nnc(SCC(=O)c3nnc(-c4ccccc4)o3)s2)cc1,0.01%
17,O=C(CNc1ccc(F)cc1F)NC(=O)NCc1ccco1,4.79%
18,CCN(CC)c1ccc(/C=N/NC(=O)c2cnccn2)c(O)c1,56.2% (active)
19,COc1ccc(Nc2cc(=O)n(-c3ccccc3)c3c2c(=O)n(C)c(=O)n3C)cc1,0.16%
20,COc1ccc(OCC(=O)NNC(=O)c2cccc(C)c2)cc1,-0.28%
21,C/C(=N\NC(N)=S)c1cccnc1,-4.73%
22,Cc1ccccc1-c1nc(C#N)c(NCc2ccco2)o1,0.66%
23,CCN(C(=O)COC(=O)c1cc(NS(=O)(=O)c2ccc(Cl)c([N+](=O)[O-])c2)ccc1O)C1CCCCC1,-2.87%
24,COC(=O)N/N=C/c1cn(CCCOc2ccc(C)cc2)c2ccccc12,-1.96%

row,Compound,inhibition
1,CCCCNc1nc2c(c(=O)n(C)c(=O)n2C)n1Cc1cccc(OC)c1,52.4% (active)
2,CCCCOc1ccc(NC(=O)[C@@H]2CCCN2C(=O)C2CCN(S(=O)(=O)c3ccc(C)cc3)CC2)cc1,1.1%
3,COc1ccc(NS(=O)(=O)c2ccc(N3CCOCC3)c(NC(=O)c3ccccc3Br)c2)cc1,2.5%
4,N#CC1(C#N)C(C(=O)C23CC4CC(CC(C4)C2)C3)C12CCOCC2 (stereo unspecified),-2.53%
5,COc1ccc(-c2cc(C(=O)NCc3ccco3)no2)cc1OC,-1.88%
6,Cc1ccc(O)c(CCc2ccccc2)n1,-4.38%
7,CC(C)(CCl)C(=O)Nc1ccc(Sc2ccc(F)cc2)cc1,-2.48%
8,Cc1cc([N+](=O)[O-])ccc1NC(=O)c1ccc(NC(=O)C(C)C)cc1,0.7%
9,N#Cc1ccc(OCc2nnc(-c3ccc([N+](=O)[O-])cc3)o2)cc1,1.03%
10,CC#CC[N+](C)(C)CCCCCC,35.9% (active)
11,CC(=O)Nc1nc2ccccc2n1Cc1ccc(C)cc1,-2.63%
12,CC1=C/C(=N\OS(=O)(=O)c2ccccc2)C=CC1=O,40.6% (active)
13,Clc1ccc(C[n+]2cc(-c3ccc(Cl)cc3)n3c2CCC3)cc1,50.1% (active)
14,CCC(=O)Nc1ccc2c(c1)nc(CCN1CCN(C)CC1)n2C,0.28%
15,Nc1ccc(Oc2ccc(Cl)cc2)cc1,7.34%
16,COc1ccc(C(=O)NC(=S)Nc2ccc(N3CCCC3)cc2)cc1OC,-0.26%
17,COc1cccc(C(=O)Nc2ccc(N3CCCC3)cc2)c1,59.5% (active)
18,Cc1ccc(S(=O)(=O)N(C)C)cc1NC(=O)c1ccccc1Br,2.86%
19,Cc1c(CCC(=O)O)c(=O)oc2cc3occ(-c4ccccc4)c3cc12,2.82%
20,O=C(NCC1CCCO1)c1ccccc1-c1nc(-c2ccccc2Cl)no1 (stereo unspecified),4.19%
21,O=C(Nc1cccc(F)c1)c1ccc(S(=O)(=O)N2CCCC2)cc1,2.9%
22,COc1ccccc1NC1=NC(c2ccc(Cl)cc2)N=C(N)N1 (stereo unspecified),84.9% (active)
23,CN(Cc1ccc2nsnc2c1)Cc1nc(Cc2cccc(F)c2)no1,47.5% (active)
24,COC(=O)c1ccc(Cc2ccccc2)o1,-0.12%

row,Compound,inhibition
1,COc1ccc2nc(Nc3nc(-c4cc5ccccc5oc4=O)cs3)sc2c1,-2.4%
2,C/C(CC(C)C)=N\Oc1nc(C)cc(C)n1,-2.21%
3,CCN(CC)CCOC(=O)c1ccc(NC(=O)CNC(=O)c2ccccc2)cc1,0.68%
4,COC(=O)COc1cccc2c(=O)n(CC(=O)NCc3ccccc3)ccc12,58.8% (active)
5,Cc1nc2ccc(C(=O)O)cc2[nH]1,-7.6%
6,COc1cc(/C=C2/C(=O)ON=C2C)ccc1OCc1cccc(F)c1,67.1% (active)
7,CC1(C)CC(N2CCN(C(c3ccccc3)c3ccccc3)CC2)=CC(=[N+]2CCCCC2)C1,98.8% (active)
8,Cc1ccc(S(=O)(=O)NC(=O)N2CCCC(C)(C)C2)cc1,-3.44%
9,COC(=O)CNC(=O)c1ccccc1F,-2.64%
10,Cc1nc(/N=C(\N)NC(=O)NC2CCCCC2)nc2ccccc12,2.92%
11,Nc1nc(SC23CC4CC(CC(C4)C2)C3)ns1,-4.14%
12,CCOc1cccc(-c2nnc3sc(COc4ccc(OC)cc4)nn23)c1,-2.87%
13,O=C(CCN1CCCCC1)N=Nc1c(O)[nH]c2ccccc12,1.24%
14,CN(Cc1ccccc1)Cc1ccccc1F,3.28%
15,COc1ccc2nc(SCc3ccccc3)nc(C)c2c1,2.96%
16,Cc1ccc(Cl)cc1N1CCN(C(=O)c2cccc3c(=O)c(C)c(-c4ccccc4)oc23)CC1,-6.79%
17,CCCC(NC(=O)c1ccco1)c1nc2ccccc2[nH]1 (stereo unspecified),4.01%
18,O=C(O)CS/C(=C\c1ccc(F)cc1)c1nc2ccccc2s1,-2.1%
19,CCCc1nc2ccccc2c(=O)n1NC(=O)c1c(O)c2ccccc2[nH]c1=O,6.3%
20,COc1ccc(Nc2oc(-c3ccccc3Cl)nc2C#N)cc1,50.8% (active)
21,O=C(COC(=O)CNS(=O)(=O)c1ccccc1)NC12CC3CC(CC(C3)C1)C2,2.17%
22,Cc1cc(N2CCN(Cc3ccc4c(c3)OCO4)CC2)n2ncnc2n1,4.15%
23,CN(C)CCNC(=O)/C(=C/c1cccc([N+](=O)[O-])c1)NC(=O)c1ccccc1,3.86%
24,CC1=C/C(=N\S(=O)(=O)c2ccccc2)C(C(C)C)=CC1=O,-3.55%
